{
  "source": "PubChem BioAssay AID588852",
  "about": "(The Scripps Research Institute Molecular Screening Center, 2011)",
  "note": "Hit rate of the full screen: of about 360,000 compounds, about 4,600 (1.3%) were called active. The full list was thinned out, with actives kept by preference. A number with no mark means an inactive call.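 The calls were made as follows: active = percent inhibition above its own plate's cutoff, namely the mean of that plate's compound wells plus 3 SD; inactive = the rest.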",
  "data": [
    {"target": "Muscarinic acetylcholine receptor M1 (Homo sapiens) (UniProt P11229)", "sequence (P11229 whole entry, looked up)": "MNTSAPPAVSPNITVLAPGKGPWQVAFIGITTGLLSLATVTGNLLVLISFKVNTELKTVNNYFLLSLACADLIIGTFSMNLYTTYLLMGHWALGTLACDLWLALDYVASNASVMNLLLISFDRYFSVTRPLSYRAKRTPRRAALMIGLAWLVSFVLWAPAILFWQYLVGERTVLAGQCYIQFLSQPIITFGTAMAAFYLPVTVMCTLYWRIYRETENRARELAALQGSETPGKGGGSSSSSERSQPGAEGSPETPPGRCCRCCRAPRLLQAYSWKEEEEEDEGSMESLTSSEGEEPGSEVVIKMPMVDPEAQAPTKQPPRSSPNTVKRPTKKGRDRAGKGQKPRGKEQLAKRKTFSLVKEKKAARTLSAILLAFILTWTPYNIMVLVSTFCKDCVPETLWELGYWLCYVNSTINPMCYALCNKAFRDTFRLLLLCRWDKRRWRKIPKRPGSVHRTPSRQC", "assay": "CHRM1 blockers of acetylcholine calcium response – CHO-K1 cells, Fluo-8 calcium fluorescence, 1536-well, primary screen (AID 588852);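 also: peak over basal fluorescence ratio during 140 s after agonist addition; 0% = ACh EC80 plus DMSO and 100% = DMSO alone without agonist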", "settings": "CHO-K1 hM1, Fluo-8 calcium fluorescence, ACh EC80 antagonist; at 3 µM; stronger effect = higher value", "values": [
      {"smiles": "CN1CCN(C(=O)N2c3ccccc3CCc3ccccc32)CC1", "inhibition": "96.2% (active)"},
      {"smiles": "CCOC(=O)N1CCN(Cc2nc3cc(NC(C)=O)ccc3n2C)CC1", "inhibition": "-2.65%"},
      {"smiles": "COc1ccccc1CC(=O)Nc1ccc(S(=O)(=O)N2CCCC2)cc1", "inhibition": "-9.64%"},
      {"smiles": "O=C(N/N=C/c1ccc(OCC2COCCO2)cc1)c1ccc(Br)cc1", "note": "(stereo not given)", "inhibition": "-0.51%"},
      {"smiles": "COc1cc(C(=S)N2CCOCC2)ccc1O", "inhibition": "0.12%"},
      {"smiles": "COc1ccc(OC)c(C(=O)NC2CCCc3c2cnn3-c2cc(C)cc(C)c2)c1", "note": "(stereo not given)", "inhibition": "-5.27%"},
      {"smiles": "Cc1ccc([C@H]2N[C@]3(CCCN(Cc4ccccc4)C3=O)[C@H]3C(=O)N(Cc4ccccc4)C(=O)[C@@H]23)cc1", "inhibition": "-11.4%"},
      {"smiles": "Cc1c(C)n(Cc2ccc(Cl)cc2)c2ccc(C(=O)NCCCN3CCOCC3)cc12", "inhibition": "12.4%"},
      {"smiles": "O=C(c1ccc(N2CCCC2=O)cc1)N1CCN(c2ccc(C(F)(F)F)cc2[N+](=O)[O-])CC1", "inhibition": "53.8% (active)"},
      {"smiles": "CCOC(=O)N(Cc1ccccc1)C1CC1", "inhibition": "-16%"},
      {"smiles": "Fc1cccc(Cc2c(-c3cccc(Cl)c3)nc3ccc(Br)cn23)c1", "inhibition": "-20.5%"},
      {"smiles": "Cc1ccc(C(=O)NC(C)C(c2cccs2)N2CCOCC2)cc1C", "note": "(stereo not given)", "inhibition": "-6.99%"},
      {"smiles": "OC[C@@H]1CN(Cc2ccc(-c3ccccc3)cc2)C[C@H](n2cnc3c(NC4CCCC4)ncnc32)O1", "inhibition": "32% (active)"},
      {"smiles": "CC(C(=O)NC1CCCCC1)N1C(=O)c2cccc3cccc1c23", "note": "(stereo not given)", "inhibition": "8.39%"},
      {"smiles": "COc1ccc(C(=O)OCC(=O)c2ccc(C)c(S(=O)(=O)N3CCOCC3)c2)cc1OC", "inhibition": "42% (active)"},
      {"smiles": "Cc1cc(N2CCCC2)ccc1NC(=O)COc1ccc(Cl)cc1", "inhibition": "38.5% (active)"},
      {"smiles": "O=C(c1ccc(N2CCOCC2)c([N+](=O)[O-])c1)N1CCN(c2ccccc2F)CC1", "inhibition": "-20.3%"},
      {"smiles": "CCC(=C/c1sc2ccc3ccccc3c2[n+]1C)/C=C1\\Sc2ccc3ccccc3c2N1C", "inhibition": "-7.73%"},
      {"smiles": "O=C(CCCCCn1c(=S)[nH]c2cc3c(cc2c1=O)OCO3)N1CCN(c2ccc(F)cc2)CC1", "inhibition": "-8.71%"},
      {"smiles": "CCCCN1C(=O)/C(=C/C=C2/C=Cc3ccccc3N2CC)SC1=S", "inhibition": "-7.59%"},
      {"smiles": "COc1ccc(NC(=O)NC2CC3CCCC(C2)N3Cc2ccccc2)cc1", "note": "(stereo not given)", "inhibition": "1.24%"},
      {"smiles": "COC(=O)CCCCC1=CCC2C(=O)C=C(O)C2C1", "note": "(stereo not given)", "inhibition": "4.53%"},
      {"smiles": "Cc1cccc(CN2CCN(C3CN(Cc4cn(Cc5ccccc5F)nn4)S(=O)(=O)C3)CC2)c1", "note": "(stereo not given)", "inhibition": "-4.3%"},
      {"smiles": "COC(=O)CCCC1=CC2=C(c3ccccc3)C(=O)C(C)(OC(=O)C3CCCC3)C(=O)C2=CN1c1ccc(OC)cc1", "note": "(stereo not given)", "inhibition": "4.39%"},
      {"smiles": "COc1cccc(CNC(=O)CCC2CCCN(Cc3ccc(OC(F)F)cc3)C2)c1", "note": "(stereo not given)", "inhibition": "20.6%"},
      {"smiles": "CC(NC(=O)Nc1ccccc1)c1ccccc1", "note": "(stereo not given)", "inhibition": "-2.37%"},
      {"smiles": "COc1cccc(/C=N/Nc2cc(C)nc(-c3ccccc3O)n2)c1O", "inhibition": "37% (active)"},
      {"smiles": "Nc1ncnc2c1ncn2[C@@H]1O[C@H](C(=O)N2CCSC2)[C@@H](O)[C@H]1O", "inhibition": "-21.6%"},
      {"smiles": "Clc1ccccc1Nc1nc(NCc2cccs2)nc2ccsc12", "inhibition": "7.85%"},
      {"smiles": "O=C1OC(Cc2ccccc2)C(c2ccccc2)C1=O", "note": "(stereo not given)", "inhibition": "-4.64%"},
      {"smiles": "Cc1ccc(S(=O)(=O)c2nc(NCCCn3ccnc3)sc2Cl)cc1", "inhibition": "29.2% (active)"},
      {"smiles": "COC(=O)C1(S(=O)(=O)C2(C(=O)OC)CCCC2)CCCC1", "inhibition": "-1.25%"},
      {"smiles": "O=C1C2C3C=CC(C3)C2C(=O)N1c1ncc([N+](=O)[O-])s1", "note": "(stereo not given)", "inhibition": "-4.85%"},
      {"smiles": "COc1cc(NC(=O)c2cc(-c3ccc(F)cc3OC(C)C)n[nH]2)cc(OC)c1OC", "inhibition": "8.53%"},
      {"smiles": "Cc1ccc(Cc2c(-c3ccco3)nc3ccc(Cl)cn23)cc1", "inhibition": "-22.8%"},
      {"smiles": "O=C(Nc1ccncc1)c1cc2ccccc2o1", "inhibition": "11.1% (active)"},
      {"smiles": "Cc1ccccc1OCC(=O)NNC(=O)c1cc(S(=O)(=O)N(C)C)ccc1N1CCCC1", "inhibition": "-9.89%"},
      {"smiles": "O=C(NCCCn1ccnc1)C1CCCN(S(=O)(=O)c2cc(Cl)ccc2Cl)C1", "note": "(stereo not given)", "inhibition": "5.3%"},
      {"smiles": "CN1CCN(NC(=O)c2ccc(S(=O)(=O)N3CCCCCC3)cc2)CC1", "inhibition": "-2.56%"},
      {"smiles": "CCN(CC)CCN(C(=O)c1cc(Cl)sc1Cl)c1nc2cc3c(cc2s1)OCO3", "inhibition": "83.7% (active)"},
      {"smiles": "CCCN(CCC)S(=O)(=O)c1cc2c(cc1Br)CCN2C(=O)CC", "inhibition": "-3.69%"},
      {"smiles": "Cn1nc(C(F)(F)F)c(C(=O)Nc2cccc(C(F)(F)F)c2)c1SCc1ccc(Cl)cc1", "inhibition": "45.3% (active)"},
      {"smiles": "CC1(C(=O)NS(=O)(=O)c2ccccc2)CCN1C(=O)Cc1ccc(-c2ccccc2)cc1", "note": "(stereo not given)", "inhibition": "-13%"},
      {"smiles": "CCN(CC)CCN(C(=O)c1ccc2c(c1)CCCC2)c1nc2c(OC)cccc2s1", "inhibition": "14.3%"},
      {"smiles": "Cc1cc(Br)cn2c(Cc3cccc(F)c3)c(-c3cccc(Br)c3)nc12", "inhibition": "-3.87%"},
      {"smiles": "COc1cccc(CN(C)C(=O)CC[C@H]2O[C@@H](n3cnc4c(NC(=O)c5ccccc5)ncnc43)[C@H](O)[C@@H]2O)c1", "inhibition": "-19.1%"},
      {"smiles": "Cc1ccc(C)c(S(=O)(=O)N2CCN(c3ncnc4sccc34)CC2)c1", "inhibition": "34.7% (active)"},
      {"smiles": "Cc1ccc(CN2CCN(Cc3ccc(OCCO)cc3)CC2CCO)o1", "note": "(stereo not given)", "inhibition": "-10.3%"},
      {"smiles": "O=C1CCCC2=C1C(c1cccs1)n1nc(SCc3ccccc3)nc1N2", "note": "(stereo not given)", "inhibition": "-6.44%"},
      {"smiles": "CC(C)(C)N1C(=O)c2c(C(=O)OCc3ccccc3)[nH]c(-c3ccccc3)c2C1=O", "inhibition": "-12.3%"},
      {"smiles": "CCNC(=S)N(CCN(CC)CC)Cc1cc2cc3c(cc2[nH]c1=O)OCCO3", "inhibition": "-13%"},
      {"smiles": "COCCCNC(=O)CN1C(=O)CSc2ccc(S(=O)(=O)N3CCOCC3)cc21", "inhibition": "-6.65%"},
      {"smiles": "Cc1ccccc1N(C(=O)CNC(=O)c1cccs1)C(C(=O)NC1CCCC1)c1ccncc1", "note": "(stereo not given)", "inhibition": "-4.08%"},
      {"smiles": "CCC1C(=O)NCCN1C(=O)c1ccc2nc(Cc3ccc(OC)cc3)oc2c1", "note": "(stereo not given)", "inhibition": "-5.11%"},
      {"smiles": "C=C(C)c1cccc(C(C)(C)NC(=O)NC2CCCC2)c1", "inhibition": "-0.33%"},
      {"smiles": "Cc1cccc(OCC(=O)OCC(=O)Nc2ccc(Cl)cn2)c1", "inhibition": "-3.17%"},
      {"smiles": "COc1cc(OC)cc(C(=O)NNC(=O)CNC(=O)c2ccc(Br)o2)c1", "inhibition": "15.6%"},
      {"smiles": "Cc1cccc(CN2CCC(n3nccc3NC(=O)c3ccccc3C)CC2)n1", "inhibition": "-7.86%"},
      {"smiles": "COc1cc(/C=C2/SC(=S)N(Cc3ccccc3)C2=O)cc(OC)c1O", "inhibition": "30.7% (active)"},
      {"smiles": "COc1ccccc1CN1CCN(C(c2ccccc2)c2ccccc2)CC1", "inhibition": "63.6% (active)"},
      {"smiles": "CCC1Oc2ccccc2N(CC(=O)NCCCN2CCN(CC)CC2)C1=O", "note": "(stereo not given)", "inhibition": "-1.31%"},
      {"smiles": "CSCCNCc1cn(-c2ccc(F)cc2F)nc1-c1ccccc1C", "inhibition": "-13.6%"},
      {"smiles": "CC(C)N(Cc1ccccc1)C(=O)COC(=O)c1ccccc1SCC(=O)N1CCCC1", "inhibition": "32.7% (active)"},
      {"smiles": "CCc1ccccc1OCC(=O)Nc1ccc(C)c(S(=O)(=O)N2CCCCCC2)c1", "inhibition": "6.49%"},
      {"smiles": "O=C(CN1CCCCC1)N1c2ccccc2Sc2ccc(C(F)(F)F)cc21", "inhibition": "96.8% (active)"},
      {"smiles": "Nc1cc(C(F)(F)F)ccc1N1CCOCC1", "inhibition": "3.72%"},
      {"smiles": "COc1cccc2c1OCC(CN1CCN(C3CCCCC3)C(CCO)C1)=C2", "note": "(stereo not given)", "inhibition": "28%"},
      {"smiles": "CN1C(=O)c2ccc(NC(=O)c3c(F)c(F)c(F)c(F)c3F)cc2C1=O", "inhibition": "-10%"},
      {"smiles": "NCCCCC(C(=O)O)N(C(=O)OCc1ccccc1)C(=O)OCc1ccccc1", "note": "(stereo not given)", "inhibition": "2.44%"},
      {"smiles": "C=CCn1c(=O)c2ccccc2n2c(SCC(=O)N3CCCc4ccccc43)nnc12", "inhibition": "10.1%"},
      {"smiles": "CN(C(=O)CN1C(=O)NC(C)(CCc2ccccc2)C1=O)c1ccccc1", "note": "(stereo not given)", "inhibition": "-11.9%"},
      {"smiles": "CCN(CC)S(=O)(=O)c1ccc(N2CCOCC2)c(NC(=O)C2CSC3(C)CCC(=O)N23)c1", "note": "(stereo not given)", "inhibition": "-11.2%"},
      {"smiles": "CC(=O)c1ccc(N2CCN(C(=O)c3ccc4nc[nH]c4c3)CC2)cc1", "inhibition": "-1.75%"},
      {"smiles": "CC1=C2C(=O)OC(c3ccoc3)C2(C)CCC1", "note": "(stereo not given)", "inhibition": "-3.46%"},
      {"smiles": "C=C(C)C1CC=C(C)/C(=N/NC(=O)CCCNc2cccc(C)c2)C1", "note": "(stereo not given)", "inhibition": "10%"},
      {"smiles": "CCCCCn1c(=O)[nH]c2cc(C(=O)NCCCN3CCCCC3C)ccc2c1=O", "note": "(stereo not given)", "inhibition": "27.5% (active)"},
      {"smiles": "Cc1ccnc(NC(=O)C(C)N2C(=O)c3ccccc3C2=O)c1", "note": "(stereo not given)", "inhibition": "-0.26%"},
      {"smiles": "CC(C)CCNC(=O)c1[nH]c(C(F)(F)F)nc1-c1ccccc1", "inhibition": "-26.6%"},
      {"smiles": "CCCOc1ccc(F)cc1-c1cc(C(=O)NCc2ccc(F)cc2)[nH]n1", "inhibition": "1.58%"},
      {"smiles": "CCCc1noc2c1/C(=N\\O)CCC2", "inhibition": "-7.37%"},
      {"smiles": "O=C1CCN(CCc2ccccc2)CCN1CCOc1ccccc1", "inhibition": "-21.3%"},
      {"smiles": "O=C(CSc1nc2c(cnn2-c2ccc(F)cc2)c(=O)[nH]1)N1CCCCCC1", "inhibition": "39.7% (active)"},
      {"smiles": "NC(=O)c1ccc(NC(=O)COC(=O)C(Cc2ccccc2)NC(=O)c2ccccc2)cc1", "note": "(stereo not given)", "inhibition": "0.83%"},
      {"smiles": "COc1ccc(C(CNC(=O)c2cccc(S(=O)(=O)Nc3ccc(Br)cc3)c2)N(C)C)cc1", "note": "(stereo not given)", "inhibition": "-2.85%"},
      {"smiles": "C[C@H]1CN([C@@H](C)CO)C(=O)CCCn2nncc2CO[C@@H]1CN(C)Cc1ccc(Oc2ccccc2)cc1", "inhibition": "35.8% (active)"},
      {"smiles": "CCOC1=C2[C@H]([C@H]3C(=O)N(c4ccccc4)C(=O)[C@H]3C1)[C@@H](c1ccccc1)N(S(=O)(=O)c1ccc(C)cc1)[C@H]2c1ccccc1", "inhibition": "-3.55%"},
      {"smiles": "O=C(COC(=O)/C=C/c1ccc(Br)o1)Nc1cccc(S(=O)(=O)N2CCOCC2)c1", "inhibition": "-15.6%"},
      {"smiles": "COc1ccc(NC(=O)C(CC(C)C)NC(=O)C2CCC(C)CC2)cc1", "note": "(stereo not given)", "inhibition": "0.68%"},
      {"smiles": "CN1CCN(CCCNC(=O)c2ccc(/C=C3\\Oc4ccccc4N(Cc4ccc(Cl)cc4)C3=O)cc2)CC1", "inhibition": "53.5% (active)"},
      {"smiles": "Cc1ccc(C)c(S(=O)(=O)N2CCN(CC(=O)Nc3ccc([N+](=O)[O-])cc3)CC2)c1", "inhibition": "9.07%"}
    ]}
  ]
}
